Reference: PubChem BioAssay (NCATS)
Values joined by “and” are separate entries in the source; they are usually repeats but may differ in a detail not shown here. Equal entries are not always repeated. Results filed as inconclusive are left out. Entries that show only a call come without a potency. Active and inactive are the calls of the source. The call rests on the fitted dose curve; in most records, active means well fitted curve in the direction sought with a large enough effect; inconclusive means small, poorly fitted or top-dose-only effect, or another doubt; inactive means no such curve, though single readings can be large; an effect the other way counts as inactive or inconclusive.

test system: not listed separately; assay: Cell Viability - LYMP2-022 (AID 987); settings: LYMP2-022 lymphoblastoid cell viability; series mostly up to 92.2 µM;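 further: cells exposed to compound for 24 hr; nearly all actives have a fitted effect of over 55% in size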; further: potency means the concentration at half of the fitted maximal effect
In short: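 Acute toxicity in a human lymphoblastoid line is scored as decreased intracellular ATP after 24 hr compound treatment at 37 C. ATP is measured by CellTiter-Glo luminescence; curves are fitted with the Hill equation to give AC50.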

Question: Which Potency does the source give for `NCC(O)c1ccc(O)cc1` (stereo not given) here?
Answer: inactive

Question: For `CCCC(C)(COC(N)=O)COC(=O)NC(C)C` (stereo not given), which Potency is on record?
Answer: inactive

Question: With `Oc1cccc2cccnc12` as the molecule, how does the Potency read?
Answer: 10 µM (active) and 6.31 µM (active)

test system: not listed separately; assay: Cell Viability - LYMP2-024 (AID 988); settings: LYMP2-024 lymphoblastoid cell viability; series mostly up to 92.2 µM;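 further: cells exposed to compound for 24 hr at 37 °C; nearly all actives have a fitted effect of over 60% in size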; further: potency means the concentration at half of the fitted maximal effect
In short: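 Acute toxicity is measured as concentration-dependent loss of intracellular ATP in a human lymphoblastoid line treated 24 hours at 37 C. Luciferase luminescence quantifies ATP; AC50 values come from standard Hill-equation modelling.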

Question: For `NCC(O)c1ccc(O)cc1` (stereo not given), which Potency is on record?
Answer: inactive

Question: For `CCCC(C)(COC(N)=O)COC(=O)NC(C)C` (stereo not given), which Potency is on record?
Answer: inactive

Question: With `Oc1cccc2cccnc12` as the molecule, how does the Potency read?
Answer: 7.94 µM (active)

target: Alpha-galactosidase A (Homo sapiens) (UniProt P06280); assay: Counterscreen for Glucocerebrosidase Inhibitors: qHTS Assay for Human alpha-Galactosidase at pH 4.5 (AID 992); settings: purified enzyme, fluorogenic substrate; series mostly up to 76.9 µM
Sequence (P06280 whole entry, looked up): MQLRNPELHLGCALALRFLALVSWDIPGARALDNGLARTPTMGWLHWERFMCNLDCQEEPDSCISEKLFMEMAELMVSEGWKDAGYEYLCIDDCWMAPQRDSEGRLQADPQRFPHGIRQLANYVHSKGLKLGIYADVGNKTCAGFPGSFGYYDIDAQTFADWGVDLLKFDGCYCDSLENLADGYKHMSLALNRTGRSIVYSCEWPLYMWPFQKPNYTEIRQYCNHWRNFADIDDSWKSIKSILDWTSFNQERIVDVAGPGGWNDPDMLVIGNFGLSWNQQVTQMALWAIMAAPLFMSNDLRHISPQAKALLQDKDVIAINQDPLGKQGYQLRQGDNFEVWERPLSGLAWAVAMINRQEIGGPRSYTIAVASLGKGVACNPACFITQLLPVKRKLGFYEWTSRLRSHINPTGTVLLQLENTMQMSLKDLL
In short: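 Human enzyme (2 nM) with 80 uM 4-methylumbelliferyl alpha-D-galactopyranoside in 50 mM citric acid, 0.005% Tween-20, pH 4.5, 20 min at room temperature. Compounds 0.7 nM–77 uM; fluorescence Ex 365/Em 440 after pH 10 stop; AC50 from Hill fits.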

Question: With `CN1C[C@H](CNC(=O)OCc2ccccc2)C[C@@H]2c3cccc4c3c(cn4C)C[C@H]21` as the molecule, how does the outcome read?
Answer: inactive

Question: With `CC(=O)[C@H]1CC[C@H]2[C@@H]3CC[C@H]4C[C@H](O)CC[C@]4(C)[C@H]3C(=O)C[C@]12C` as the molecule, how does the outcome read?
Answer: inactive

Question: Which outcome does the source give for `NCC1(CC(=O)O)CCCCC1` here?
Answer: inactive

Question: Which outcome does the source give for `Cc1ccc(S(=O)(=O)N[C@@H](CCCCN)C(=O)CCl)cc1` here?
Answer: inactive

Question: For `CCCC(C)(COC(N)=O)COC(=O)NC(C)C` (stereo not given), which outcome is on record?
Answer: inactive

Question: Which outcome does the source give for `Cc1ncc(CNC(=O)N(CCCl)N=O)c(N)n1` here?
Answer: inactive

Question: Which outcome does the source give for `O=c1[nH]c2ccccc2n1CCCN1CCC(n2c(=O)[nH]c3cc(Cl)ccc32)CC1` here?
Answer: inactive

Question: Which outcome does the source give for `Nc1ccncc1` here?
Answer: inactive

Question: For `c1ccc(C2CC2)c(OCC2=NCCN2)c1`, which outcome is on record?
Answer: inactive

Question: Which outcome does the source give for `Cc1cccc(C)c1NC1=NCCCS1` here?
Answer: inactive

Question: Which outcome does the source give for `CCCN1CCC[C@@H]2Cc3[nH]ncc3C[C@H]21` here?
Answer: inactive

Question: With `COc1ccccc1N1CCNCC1` as the molecule, how does the outcome read?
Answer: inactive

Question: With `CCn1cc(C(=O)O)c(=O)c2ccc(C)nc21` as the molecule, how does the outcome read?
Answer: inactive

test system: not listed separately; assay: Cell Viability - LYMP1-002 - Assay at 24 hr (AID 993); settings: LYMP1-002 lymphoblastoid cells viability; series mostly up to 92.2 µM; further: potency means the concentration at half of the fitted maximal effect
In short: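 qHTS, LYMP1-002 lymphoblastoid, 24 h cpd, 37 C, CellTiter-Glo ATP luminescence; AC50 via Hill eq.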

Question: For `NCC(O)c1ccc(O)cc1` (stereo not given), which Potency is on record?
Answer: inactive

Question: For `CCCC(C)(COC(N)=O)COC(=O)NC(C)C` (stereo not given), which Potency is on record?
Answer: inactive

Question: With `Oc1cccc2cccnc12` as the molecule, how does the Potency read?
Answer: 25.1 µM (active)

target: alpha-glucosidase (Oryza sativa, rice) (UniProt Q653V4); assay: Counterscreen for Glucocerebrosidase Inhibitors: qHTS Assay for Rice alpha-Glucosidase at pH 5.0 (AID 997); settings: rice alpha-glucosidase enzyme activity; series mostly up to 76.9 µM
In short: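 Rice alpha-glucosidase (4 nM final) with 400 uM 4-methylumbelliferyl-alpha-D-glucopyranoside in citrate buffer pH 5.0, 20 min at room temperature, stopped at pH 10; fluorescence 365/440 nm, compounds 0.7 nM–77 uM, AC50 from Hill fits.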

Question: For `CN1C[C@H](CNC(=O)OCc2ccccc2)C[C@@H]2c3cccc4c3c(cn4C)C[C@H]21`, which outcome is on record?
Answer: inactive

Question: For `CC(=O)[C@H]1CC[C@H]2[C@@H]3CC[C@H]4C[C@H](O)CC[C@]4(C)[C@H]3C(=O)C[C@]12C`, which outcome is on record?
Answer: inactive

Question: Which outcome does the source give for `NCC1(CC(=O)O)CCCCC1` here?
Answer: inactive

Question: For `Cc1ccc(S(=O)(=O)N[C@@H](CCCCN)C(=O)CCl)cc1`, which outcome is on record?
Answer: inactive

Question: With `CCCC(C)(COC(N)=O)COC(=O)NC(C)C` (stereo not given) as the molecule, how does the outcome read?
Answer: inactive

Question: With `Cc1ncc(CNC(=O)N(CCCl)N=O)c(N)n1` as the molecule, how does the outcome read?
Answer: inactive

Question: With `O=c1[nH]c2ccccc2n1CCCN1CCC(n2c(=O)[nH]c3cc(Cl)ccc32)CC1` as the molecule, how does the outcome read?
Answer: inactive

Question: With `Nc1ccncc1` as the molecule, how does the outcome read?
Answer: inactive

Question: For `c1ccc(C2CC2)c(OCC2=NCCN2)c1`, which outcome is on record?
Answer: inactive

Question: Which outcome does the source give for `Cc1cccc(C)c1NC1=NCCCS1` here?
Answer: inactive

Question: With `CCCN1CCC[C@@H]2Cc3[nH]ncc3C[C@H]21` as the molecule, how does the outcome read?
Answer: inactive

Question: For `COc1ccccc1N1CCNCC1`, which outcome is on record?
Answer: inactive

Question: With `CCn1cc(C(=O)O)c(=O)c2ccc(C)nc21` as the molecule, how does the outcome read?
Answer: inactive
